Source: PubChem BioAssay (NCATS)
Results filed as inconclusive are left out. Calls of active or inactive are those of the source. Unless noted, calls follow the shape of the dose curve; as a rule, active = well fitted inhibition curve with a large enough effect; inconclusive = small, poorly fitted or top-dose-only effect; inactive = no such curve, though single readings can be large or run the other way.

Legend:
[1] = qHTS profiling of the MIPE4 collection as inhibitors of Plasmodium falciparum (3D7) proliferation (AID 743344; call rule not given here;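 also: scaled between DMSO vehicle wells and 0.29 µM artemisinin as full inhibition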); conditions: P. falciparum 3D7 in erythrocytes, SYBR Green DNA fluorescence, 72 h; at 28.5 µM unless noted
How it was run: (§1)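 Erythrocytes infected with P. falciparum (0.3% parasitemia, 2.5% hematocrit) incubated with compounds 72 h at 37 C, 5% CO2. Lysis with saponin/Triton buffer containing SYBR Green I, overnight at room temperature in the dark; DNA fluorescence (485/535 nm) normalised to 0.29 uM artemisinin and DMSO.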

[2] = qHTS profiling of the MIPE4 collection as inhibitors of Plasmodium falciparum (DD2) proliferation (AID 743345; call rule not given here); conditions: P. falciparum Dd2 in erythrocytes, SYBR Green DNA, 72 h; at 28.5 µM unless noted
How it was run: as §1

[3] = qHTS profiling of the MIPE4 collection as inhibitors of Plasmodium falciparum (DD2) proliferation (Rep 2) (AID 743346; call rule not given here); conditions: P. falciparum Dd2 in erythrocytes, SYBR Green DNA, 72 h; at 28.5 µM unless noted
How it was run: as §1

[4] = qHTS profiling of the MIPE4 collection as inhibitors of Plasmodium falciparum (HB3) proliferation (AID 743347; call rule not given here;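 also: plate controls were DMSO vehicle wells for no effect and artemisinin wells for full effect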); conditions: P. falciparum HB3 in erythrocytes, SYBR Green DNA, 72 h; at 28.5 µM unless noted
How it was run: as §1

[5] = High-throughput drug toxicity screening in the BPDCN cell line Gen2.2 (AID 1224824; call rule not given here;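 also: cells exposed to compounds for 48 h before reading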); conditions: Gen2.2 BPDCN cells; at 45.8 µM (top of the series) unless noted
How it was run: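 Gen2.2, 500 cells/well, phenol red-free RPMI/10% FBS/Pen-Strep; 48 h cpd, 37 °C/5% CO2; CTG lum, 15 min RT. Norm: DMSO = 100%, bortezomib 9.2 uM final = 0%.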

[6] = High-throughput drug toxicity screening in the BPDCN cell line Cal-1 (AID 1224825; call rule not given here); conditions: Cal-1 BPDCN cell viability, qHTS; at 45.8 µM (top of the series) unless noted
How it was run: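 Exponentially growing Cal-1 cells, 500 per well in phenol red-free RPMI with 10% FBS, were exposed to compounds for 48 h at 37 °C, 5% CO2. Viability was read by CellTiter-Glo luminescence and normalised to DMSO (100%) and 9.2 uM bortezomib (0%).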

[7] = qHTS assay for measurement of the activity of small molecule inhibitors on Zika virus induced Caspase-3 activity in human iPSC derived neural progenitor cells (hNPCs) (AID 1224857); conditions: hNPCs ZIKV-induced caspase-3/7, Caspase-Glo luminescence, 6 h; series mostly up to 45.7 µM; also: % of control where 0% means no effect; nearly all actives have a fitted effect of over 65% in size
How it was run: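 Zika virus (2 FFU/cell) infection of human iPSC-derived NPCs, 6 h, following 1 h compound preincubation. Read-out: Caspase-Glo 3/7 luminescence.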

[8] = qHTS assay for measurement of the activity of small molecule inhibitors on Zika virus induced Caspase-3 activity in human astrocytoma cells (AID 1224859); conditions: SNB-19 ZIKV-induced caspase-3/7, luminescence, 6 h; series mostly up to 45.7 µM;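 also: plate controls were ZIKV-infected untreated cells for no effect and uninfected cells for full effect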
How it was run: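 Caspase activation in ZIKV-infected SNB-19 cells (2 FFU/cell, 6 h) measured by Caspase-Glo 3/7 luminescence after 30 min RT; compound pre-incubated 1 h; normalised to uninfected and infected controls.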

[9] = qHTS Screen of the MIPE 4.0 Collection Against Ewings Sarcoma (RDES) (AID 1259252); conditions: RD-ES Ewing sarcoma viability, CellTiter-Glo, 48 h; series mostly up to 45.8 µM; also: nearly all actives have a fitted effect of over 35% in size; also: potency is read from the fitted curve at half-maximal effect
How it was run: (§2)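 Here, cells in 5% FBS RPMI were exposed for two days (48 h) to compound dilutions added four hours after plating. ATP-based CellTiter-Glo luminescence measured viability, normalized to vehicle and no-cell blanks.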

[10] = qHTS Screen of the MIPE 4.0 Collection Against Ewings Sarcoma (TC71) (AID 1259253); conditions: TC71 Ewing sarcoma viability, CellTiter-Glo, 48 h; series mostly up to 45.8 µM; also: nearly all actives have a fitted effect of over 40% in size; also: potency is read from the fitted curve at half-maximal effect
How it was run: as §2

[11] = qHTS Screen of the MIPE 4.0 Collection Against Ewings Sarcoma (EW8) (AID 1259255); conditions: EW8 Ewing sarcoma viability, CellTiter-Glo, 48 h; series mostly up to 45.8 µM; also: nearly all actives have a fitted effect of over 35% in size; also: potency is read from the fitted curve at half-maximal effect;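 as to viability: 100% = DMSO-treated cells and 0% = medium-only wells without cells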
How it was run: as §2

[12] = qHTS Screen of the MIPE 4.0 Collection Against Ewings Sarcoma (TC32) (AID 1259256); conditions: TC32 Ewing sarcoma viability, CellTiter-Glo, 48 h; series mostly up to 45.8 µM; also: nearly all actives have a fitted effect of over 45% in size; also: potency is read from the fitted curve at half-maximal effect
How it was run: as §2

SMILES | parasite growth, % of DMSO control [1] [%] | parasite growth remaining, % of DMSO control (lower = more inhibition) [2] [%] | parasite growth, % of control (lower = inhibition) [3] [%] | growth, % of control [4] [%] | cell viability, % of control (lower = more cytotoxic) [5] [%] | viability (% of control) [6] [%] | Potency [7] | Potency [8] | Potency [9] | Potency [10] | Potency [11] | Potency [12]
Nc1nc(=O)n([C@H]2CSC(CO)O2)cc1F (some centres undefined) | 399 | 99.2 | 160 | 250 | 249 | 102 | inactive | inactive | inactive | inactive | inactive | inactive
CC(C)(C)c1nc2c3cc[nH]c(=O)c3c3cc(F)ccc3c2[nH]1 | 59.4 | 94.4 | 62 | 58.6 | 20.2 | 26.4 | inactive | inactive | 4.18 µM (active) | 5.9 µM (active) | 4.69 µM (active) | 4.18 µM (active)
C[C@@H](Oc1ccc2[nH]nc(C=Cc3cnn(CCO)c3)c2c1)c1c(Cl)cncc1Cl | 5.43 | 8.67 | 16.4 | 5.78 | 8.4 | 6.51 | inactive | inactive | 3.32 µM (active) | 0.662 µM (active) | 0.418 µM (active) | 0.264 µM (active)
C[C@@]12C[C@@]3(O)O[C@@H](O1)[C@]1(COC(=O)c4ccccc4)[C@@H]3C[C@@]12O[C@@H]1O[C@H](CO)[C@@H](O)[C@H](O)[C@@H]1O | 90.9 | 96.7 | 141 | 109 | 109 | 109 | inactive | inactive | inactive | inactive | inactive | inactive
O=C(c1ccc(F)cc1)N1CCC[C@H](c2nc(-c3ccc(F)cc3)no2)C1 | 74.1 | 94.6 | 70.9 | 82.2 | 93.8 | 111 | inactive | inactive | inactive | inactive | inactive | inactive
COc1cc2c(cc1O)CCC1C2CC[C@@]2(C)C1CC[C@@H]2O (some centres undefined) | 79.6 | 94.6 | 67 |  | 95.2 | 10.9 | inactive | inactive | 7.43 µM (active) | 2.64 µM (active) | 3.32 µM (active) | 2.64 µM (active)
Cc1cc(Nc2ncc3c(n2)N(C)C(=O)N(c2cc(NC(=O)c4cccc(C(F)(F)F)c4)ccc2C)C3)n(C)n1 | 7.35 | 15.8 | 15.8 | 10.8 | 11.1 | 7.39 | inactive | inactive | 0.418 µM (active) | 0.372 µM (active) | 0.833 µM (active) | 0.418 µM (active)
COc1cc(OC)c(C=CS(=O)(=O)Cc2ccc(OC)c(NCC(=O)O)c2)c(OC)c1 | 88.3 | 82.7 | 77.6 |  | 5.33 | 8.09 | inactive | inactive | 0.0935 µM (active) | 0.187 µM (active) | 0.235 µM (active) | 0.0526 µM (active)
O=C(NNC(=O)c1ccc(CNS(=O)(=O)c2ccc(F)c(Cl)c2)cc1)c1ccccc1 | 371 | 87.9 | 100 |  | 143 | 116 | inactive | inactive | inactive | inactive | inactive | inactive
N#Cc1c(NC(=O)c2cccc3ccccc23)sc2c1CCCC2 | 69.2 | 81.7 | 90 |  | 83.4 | 9.83 | inactive | inactive | 0.296 µM (active) | 0.526 µM (active) | 0.469 µM (active) | 0.235 µM (active)
FC(F)c1nc2ccccc2n1-c1nc(N2CCOCC2)nc(N2CCOCC2)n1 | 4.72 | 7.94 | 8.19 | 3.1 | 9.88 | 37.8 | inactive | inactive | 0.235 µM (active) | 0.59 µM (active) | 3.72 µM (active) | 0.118 µM (active)
C=C[C@@H]1CN2CCC1C[C@H]2[C@H](O)c1ccnc2ccc(OC)cc12 (some centres undefined) | 10.4 | 9.84 | 15.1 | 12.1 | 111 | 70 | inactive | inactive | inactive | inactive | inactive | inactive
COc1ccc(Nc2cc(-c3cnc(N)nc3)nc(N3CCOCC3)n2)cn1 | 16.3 | 11.1 | 27.1 |  | 28.9 | 25.7 | inactive | inactive | 5.9 µM (active) | 14.8 µM (active) | 11.8 µM (active) | 5.26 µM (active)
FC(F)(F)c1ccc(Nc2nc3ccc(Oc4ccnc(-c5ncc(C(F)(F)F)[nH]5)c4)cc3[nH]2)cc1 | 6.13 | 48.6 | 15.3 | 7.1 | 14.5 | 24.9 | inactive | inactive | 11.8 µM (active) | 13.2 µM (active) | 11.8 µM (active) | 9.35 µM (active)
CC(C)c1cnn2c(NCc3ccccc3)cc(NCCCCCCN)nc12 | 6.96 | 12.1 | 11.2 | 2.16 | 4.58 | 3.93 | inactive | inactive | 3.72 µM (active) | 4.69 µM (active) | 18.7 µM (active) | 13.2 µM (active)
O=C1CSC(=O)N1C(CCc1ccncc1)COc1ccc(-c2cccc([N+](=O)[O-])c2)cc1 (centres undefined) | 17.8 | 49.4 | 32.8 | 4.69 | 188 | 33 | inactive | inactive | 2.96 µM (active) | 4.69 µM (active) | 13.2 µM (active) | 6.62 µM (active)
CCn1c(=O)c2c(nc(C=Cc3ccc(OC)c(OC)c3)n2C)n(CC)c1=O | 37.9 | 83.4 | 34.2 | 47.9 | 193 | 99.5 | inactive | inactive | inactive | inactive | inactive | inactive
